Data taken from the supplement of paper PMC6555819.

Tests used:
Test in all cases: PBM binding z-score (relative to random genomic background probes); higher = stronger binding; sequences stand for … in GC…GCGATTGACAGCGTAGAATGAAGG
[1] = tested on: RARb homodimer (NR concentration 270 nM)
Procedure, shortened: (§1)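 Binding buffer was PBS pH 7.4 with 2% milk, 0.02% Triton X-100, 1 mM DTT, 0.2 mg/mL BSA and 0.4 mg/ml salmon testes DNA. In it, ligand-free nuclear receptor dimers were incubated 1 h on custom Agilent 4×180K protein-binding microarrays carrying double-stranded probes. Antibodies against each partner (one per run) detected binding, and z-scores were calculated against random background probes after regression normalization of scanned fluorescence.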

[2] = tested on: RARg:RXRa (NR concentration 270 nM, RXRa partner concentration 90 nM)
Procedure, shortened: as §1

[3] = tested on: RARg homodimer (NR concentration 270 nM)
Procedure, shortened: as §1

[4] = tested on: RXRa DBDmut IVT, anti-RXR (DBD mutation: RXRa K156A/R161A, NR concentration 90 nM)
Procedure, shortened: as §1

[5] = tested on: RXRa homodimer (NR concentration 180 nM)
Procedure, shortened: as §1

[6] = tested on: THRa:RXRa (NR concentration 90 nM, RXRa partner concentration 90 nM)
Procedure, shortened: as §1

[7] = tested on: THRa homodimer (NR concentration 90 nM)
Procedure, shortened: as §1

[8] = tested on: VDR:RXRa (NR concentration 270 nM, RXRa partner concentration 90 nM)
Procedure, shortened: as §1

[9] = tested on: VDR homodimer (NR concentration 270 nM)
Procedure, shortened: as §1

| Sequence | PBM binding z-score [1] | PBM binding z-score [2] | PBM binding z-score [3] | PBM binding z-score [4] | PBM binding z-score [5] | PBM binding z-score [6] | PBM binding z-score [7] | PBM binding z-score [8] | PBM binding z-score [9] |
| --- | --- | --- | --- | --- | --- | --- | --- | --- | --- |
| TCTATTAGTTGATGAGGGCAACCGAAACAGCGGA | 1.27 | 0.771 | 0.907 | 1.31 | 1.06 | 1.68 | 0.938 | 1.15 | 1.35 |
| CCGAGTAGGTTATGGGGCATTCTGGCAACGGTGA | 1.05 | 0.374 | 0.468 | 0.11 | 0.554 | 0.0308 | 0.157 | -0.0151 | 0.195 |
| TCATATAGGTACAAGGTGAAAGTCGGTGTGGTAA | 1.38 | 0.762 | 0.453 | 2.04 | 1.33 | 1.91 | 1.51 | 1.22 | 0.703 |
| CGTCCAAGGTCAGCAGGTCCGTGAAAGCGACGTG | 4.13 | 5.15 | 5.97 | 2.96 | 3.76 | 3.59 | 1.92 | 6 | 2.71 |
| CCTACTGGGCCTAGGTCATTGATCAGTCAAAGCA | 2.06 | 2.02 | 1.46 | -0.592 | 1.34 | 2.07 | 0.765 | 0.813 | 0.74 |
| ACTATTGGTTGAGACGAGGGCAACCGATAGGTTG | 1.15 | 0.833 | 0.715 | 0.116 | 0.596 | 2.69 | 0.731 | 0.873 | 1.02 |
| ACTTACGAGTCAACGAGGTTATAGCACGCGTATA | 0.874 | 1.07 | 0.785 | 0.637 | 1.59 | 2.04 | 0.474 | 4.89 | 0.877 |
| CCAAGCAGGCCAATCTGGGTCACTCAAGGCTTGA | 2.26 | 1.4 | 1.34 | 0.0779 | 1.25 | 3.74 | 0.319 | 0.733 | 0.154 |
| TCTGCTAGGTCAGTTGGTCAGCAAACGAGCTGCC | 2.52 | 2.78 | 3.8 | 0.526 | 0.98 | 1.35 | -0.0215 | 0.276 | -0.695 |
| TTACCAAGGTGAGCTGAGGTCGTTCATCCAACTC | 1.81 | 1.4 | 0.963 | 0.409 | 1.3 | 4.63 | 2.3 | 4.32 | 2.41 |
| CGTTCAAGGTCAGCAGGTCAGTGAAAGCGACGTG | 5.45 | 6.75 | 7.14 | 3.31 | 5.46 | 4.18 | 3.13 | 4.25 | 2.25 |
| CCTACTGGGCCACGAAAGGACATTGATTCAGTGA | 1.2 | 0.593 | 1.01 | -0.0534 | -0.0708 | 1.94 | 0.069 | -0.289 | -0.0244 |
| GCTTGTAGATCAAGCTTAAGAAAGACTAAGCTAA | -1.31 | -0.516 | -0.459 | -0.635 | -0.645 | -0.583 | -1.48 | -0.459 | -0.457 |
| CCAGGCAGGTGAAAGGTAACTCAGTCTGGTACGC | 0.447 | 0.784 | 0.255 | -0.641 | 1.53 | 0.824 | -0.15 | 0.277 | -0.0369 |
| CTCGAAACGTCGGTTGAGGTGAGTATACGGATAA | -0.165 | 0.0462 | 0.0959 | -0.0246 | -0.0266 | 2.55 | 1.2 | -0.213 | -0.242 |
| CAAATTAGGTCACAGAGGTCAAAGTCCGTGCGTA | 5.59 | 7.24 | 7.81 | 3.72 | 7.43 | 4.73 | 3.68 | 8.12 | 6.37 |
| TTACCAAGGTGAGCTGAGGTCGGTGATCCAACTC | 1.46 | 0.608 | 0.586 | -0.659 | 0.505 | 4.31 | 1.25 | 1.26 | 0.0612 |
| CAAACTAGGTCACGAAAGGTCAGAGTCGAATGAC | 5.65 | 7.33 | 7.81 | 2.37 | 7.38 | 4.84 | 2.26 | 6.2 | 2.55 |
| ATCTCTAGGTAAGACTCAGTTAAGTGAAGAACGC | 0.172 | 0.0663 | 0.313 | 0.443 | 0.197 | 0.607 | 0.783 | 0.511 | 0.377 |
| TCGAGTAGGTTAGGGGCACTCAGAATGGCGTCGA | 0.798 | 0.322 | 0.17 | 0.247 | 0.488 | 0.572 | 0.0941 | -0.143 | 0.0717 |
| CTCGAAAGGTCGTGCTCAGGTGATTATACCAAAC | 2.98 | 4.97 | 4.05 | 2.27 | 4.89 | 3.89 | 1.39 | 3.58 | 1.25 |
| GTACCAAGGTGAATAGGCCGTTGATGAGTAGGCG | 0.865 | 0.98 | 0.694 | -0.306 | 0.633 | 1.16 | 0.224 | -0.0408 | -0.141 |
| AGAGACAGGTGATGAAGGTAACTCAGGCTATCAT | 0.746 | 0.284 | 0.541 | -0.709 | 0.56 | 1.25 | 0.485 | 0.424 | 0.0584 |
| GCTATTAGTTGAAAGGGCAACGGAATGATTCTCG | 1.94 | 1.36 | 1.26 | 0.668 | 1.2 | 0.463 | -0.221 | 0.383 | 0.0426 |
| CGTCCAGGGTCAAGGTCAGTGAAAGAGACTCGAA | 4.96 | 6.51 | 6.69 | 2.77 | 6.61 | 4.19 | 2.79 | 4.79 | 2.98 |
| ACAGACAGGTGATGAAGGTAACGCAGGCTATCAT | 0.353 | 0.208 | 0.319 | -0.195 | 0.253 | 0.435 | -0.159 | -0.0633 | -0.267 |
